These results are taken from PubChem BioAssay AID720700 (The Scripps Research Institute Molecular Screening Center, 2013).

The campaign covered roughly 370,000 compounds. About 3,100 (0.84%) were called active. The sample holds actives, similar compounds and a random draw of the others, so the mix is not that of the screen. Unmarked numbers belong to inactive results. Cut-off read from the data, not from the text of the source: active = inhibition above about 9.5%; inactive = the rest.

For the experiment, the target named is 1-phosphatidylinositol 4,5-bisphosphate phosphodiesterase gamma-1 (Homo sapiens) (UniProt P19174). As to the kind of experiment: blockers of human PLCG1 activity – biochemical, fluorescence, purified enzyme, primary screen (AID 720700). Particulars: purified PLC-gamma1, fluorogenic substrate, at 12.2 µM, active compounds read high.
1-phosphatidylinositol 4,5-bisphosphate phosphodiesterase gamma-1 (Homo sapiens), sequence (P19174 whole entry, looked up): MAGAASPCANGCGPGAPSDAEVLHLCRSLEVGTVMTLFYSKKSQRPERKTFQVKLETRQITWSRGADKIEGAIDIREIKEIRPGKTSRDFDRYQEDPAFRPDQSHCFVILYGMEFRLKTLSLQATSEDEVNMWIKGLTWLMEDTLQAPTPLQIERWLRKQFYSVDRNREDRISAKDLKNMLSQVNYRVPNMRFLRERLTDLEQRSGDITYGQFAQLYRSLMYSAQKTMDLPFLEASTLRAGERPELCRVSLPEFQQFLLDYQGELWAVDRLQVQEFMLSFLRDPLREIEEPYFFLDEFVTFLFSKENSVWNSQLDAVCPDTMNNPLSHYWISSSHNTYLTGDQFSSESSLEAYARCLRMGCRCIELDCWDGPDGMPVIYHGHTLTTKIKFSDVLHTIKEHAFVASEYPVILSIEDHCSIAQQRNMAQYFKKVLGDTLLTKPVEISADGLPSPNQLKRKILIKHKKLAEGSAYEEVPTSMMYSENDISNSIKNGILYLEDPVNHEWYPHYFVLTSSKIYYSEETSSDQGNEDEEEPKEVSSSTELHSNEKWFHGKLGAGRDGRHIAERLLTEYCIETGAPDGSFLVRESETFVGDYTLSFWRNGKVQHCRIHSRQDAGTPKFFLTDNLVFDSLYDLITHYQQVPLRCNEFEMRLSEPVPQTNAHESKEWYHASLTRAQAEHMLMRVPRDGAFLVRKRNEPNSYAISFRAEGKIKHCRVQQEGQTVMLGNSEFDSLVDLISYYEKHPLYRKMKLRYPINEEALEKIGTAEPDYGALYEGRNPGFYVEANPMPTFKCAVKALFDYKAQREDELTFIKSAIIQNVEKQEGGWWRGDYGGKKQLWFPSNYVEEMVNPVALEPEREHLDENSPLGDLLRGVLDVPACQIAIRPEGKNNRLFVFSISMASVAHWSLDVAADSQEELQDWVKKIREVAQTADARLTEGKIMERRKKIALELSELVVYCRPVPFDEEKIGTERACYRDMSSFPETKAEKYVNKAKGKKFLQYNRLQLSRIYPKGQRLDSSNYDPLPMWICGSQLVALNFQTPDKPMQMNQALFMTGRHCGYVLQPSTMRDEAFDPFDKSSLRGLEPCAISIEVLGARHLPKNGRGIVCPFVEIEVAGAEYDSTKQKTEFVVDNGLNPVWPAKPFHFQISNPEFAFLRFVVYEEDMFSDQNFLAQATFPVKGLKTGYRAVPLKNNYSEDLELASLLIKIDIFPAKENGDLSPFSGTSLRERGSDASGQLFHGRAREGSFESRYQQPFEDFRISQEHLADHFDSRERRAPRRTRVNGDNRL
Broadly, the inhibition is the change of the read-out against control, counted positive when it falls. Take `CSc1ccc(C#N)cc1NC(=O)c1ccc(Cl)cc1`: the inhibition is -1.63%.
To `CC1(C)CC(=O)C=C(NC2CC(C)(C)NC(C)(C)C2)C1` belongs 9.6% (active); to `O=C(NC(C(=O)NCCN1CCOCC1)C12CC3CC(CC(C3)C1)C2)C1CCCCC1` (stereo not drawn), -1.07%; to `CC(C)CC1C(=O)N(Cc2cn(CC3CCCCC3)nn2)CCS(=O)(=O)N1Cc1ccc(-c2ccc(Cl)cc2)cc1` (stereo not drawn), 1.82%.
To `Cc1ccccc1CS(=O)(=O)Cc1ccc(C(=O)Nc2ccc(Cl)cc2)o1` belongs -2.55%; to `CS(=O)(=O)Nc1cccc(C2=NN(C(=O)c3cccc(F)c3)C(c3cccs3)C2)c1` (stereo not drawn), -0.97%; to `Cc1ccccc1C(=O)Nc1ccccc1Sc1ccccc1`, 10.7% (active).
Consider `Cc1[nH]c(C)c(S(=O)(=O)N2CCN(c3cccc(C(F)(F)F)c3)CC2)c1C(=O)N1CCCC1`, for which the inhibition is 0.67%.
To `O=C(NNC(=O)C1C2CCC(C2)C1C(=O)O)c1ccc(Cl)cc1` (stereo not drawn) belongs 1.22%.
To `CCN(CC)C(=O)CC[C@@H]1CC[C@]2(CCCN(S(=O)(=O)C3CCCCC3)C2)O1` belongs -1.56%; to `COc1ccc([C@H]2OC(=O)C[C@H]2C(=O)N2CCN(c3ccccc3F)CC2)cc1OC`, 0.67%.
For the molecule `Cc1sc2nc(SCC(=O)c3ccc(O)c(O)c3)n(Cc3ccco3)c(=O)c2c1C`, the inhibition is 4.7%.
To `COC(=O)[C@]1(S(=O)(=O)c2ccccc2)C[C@@H]2ON=C(c3ccc(OC)cc3)[C@@H]2C1` belongs -2.22%; to `CCOc1ccc(CCNC(=O)COC(=O)CCS(=O)(=O)c2ccc(C)cc2)cc1OCC`, 9.85% (active).
Then `COc1ccc(CCNC(=O)CSc2nc3c([nH]2)c(=O)n(C)c(=O)n3C)cc1`, with -0.19%; and `CC(=O)c1ccc(N2CCN(CC(=O)Nc3ccccc3N3CCOCC3)CC2)cc1`, with -2.41%; and `COC(CNC(=O)[C@H](Cc1ccccc1)NC1(C(=O)NC2CCCCC2)CCCCC1)OC`, with 0.41%.
Then `CCOc1ccc(NC(=O)[C@H](C)NC(=O)C2CC(=O)N(c3ccc(OC)cc3)C2)cc1` (stereo partly drawn), with 9.63% (active).
Consider `COCCNc1nc(N)c([N+](=O)[O-])c(N2CCCCCC2)n1`, for which the inhibition is 7.3%.
For the molecule `CC1Oc2ccccc2N(Cc2cccnc2)C1=O` (stereo not drawn), the inhibition was 11% (active).
Then `O=C1CS(=O)CN1c1ccc(Oc2ccccc2)cc1` (stereo not drawn), with 12% (active).
Then `O=C1c2ccccc2C(O)N1Cc1ccccc1Cl` (stereo not drawn), with -1.89%; and `CC(CCN1CCC(C(O)(c2ccccc2)c2ccccc2)CC1)Oc1ccc([N+](=O)[O-])cc1Cl` (stereo not drawn), with 6.49%; and `CC(=O)OCCN1CCCC12CCC(c1ccccc1)CC2` (stereo not drawn), with -1.82%.
To `Cc1cc(C(=O)NNC(=O)c2cccc(S(=O)(=O)N3CCOCC3)c2)c2ccccc2n1` belongs 1.34%; to `COCCCN(C(=O)Cn1ncc2c(=O)oc3ccc(C)cc3c21)C(C)c1ccncc1` (stereo not drawn), 2.83%; to `CCCCn1c(SCC(=O)N2CCC(C(=O)OCC)CC2)nc2cc(S(N)(=O)=O)ccc21`, 0.98%.
In the case of `NC1=NN(c2cccc(C(=O)O)c2)C(=O)C1`, the inhibition was 18.9% (active).
Then `CSc1ccccc1NC(=O)c1cc(Cl)sc1Cl`, with 3.13%; and `Oc1ccc(/C=C/c2c(F)cccc2F)c2cccnc12`, with -12.7%.
To `COc1ccc(N2CCN(CCNS(=O)(=O)c3ccc(Cl)s3)CC2)cc1` belongs -2.58%; to `C[C@]12c3[nH]c4ccc(Cl)cc4c3CCN1C(=O)[C@@H](CC(=O)NCCCn1ccnc1)C[C@@H]2C(=O)N1CCOCC1`, 13.5% (active).
To `CN(C(=O)c1cccc(NC(=O)Cc2cccc([N+](=O)[O-])c2)c1)C1CCCCC1` belongs 8.53%; to `O=C(CCl)NC1CCCCN(Cc2cccc(C(F)(F)F)c2)C1=O` (stereo not drawn), -1.65%.
On to `Cc1cc(NS(=O)(=O)c2ccc(NC(=O)CSc3nnc(SCc4ccc(F)cc4)s3)cc2)nc(C)n1`, for which the inhibition is 6.25%.
As to `COCCCn1c(SCC(=O)Nc2ccccc2)nnc1-c1ccncc1`, the inhibition was -0.81%.
Then `C[C@H](C(=O)N(C)c1ccccc1)[C@@H](O)c1ccc(Cl)cc1`, with 0.47%; and `CCOC(=O)C1CCN(C(=O)c2ccccc2N(C)S(=O)(=O)c2ccccc2)CC1`, with 12.6% (active); and `CN(C)Cc1cn(-c2ccc(-c3noc4c3C(=O)N(CC(=O)N3CCOCC3)CC4)cc2)nn1`, with -16.7%.
To `COC(=O)C12C=C3CC(c4ccccc4)=C3C(=O)N1Cc1[nH]c3ccccc3c1C2` (stereo not drawn) belongs -9.2%; to `COc1ccc(C(=O)OCC(=O)Nc2ccc3[nH]c(=O)[nH]c3c2)c(OC)c1OC`, 4.24%.
Then `C=CC[C@@H](CC(=O)NCCO)C(=O)N[C@H](C)COC(=O)[C@@H](CC=C)CC(=O)OC(C)(C)C`, with 9.97% (active); and `C/C(=N\NC(=O)c1cccc(N2CCCC2=O)c1)c1ccc(N)cc1`, with 1.08%; and `Cc1cccc(NS(=O)(=O)c2ccc(C)c(C(=O)NCC(c3ccccc3)N(C)C)c2)c1` (stereo not drawn), with 2.63%.
`COc1ccc(C(=O)OCCN2CCN(C3CN(Cc4cn(Cc5ccccc5F)nn4)S(=O)(=O)C3)CC2)cc1OC` (stereo not drawn): the inhibition was -0.1%.
As to `Cc1ccc(C(c2nnnn2CS(=O)(=O)c2ccc(C)cc2)N2CCC(C)CC2)cc1` (stereo not drawn), the inhibition is 0.22%.
Take `C=CC1=C(C(=O)O)N2C(=O)[C@@H](NC(=O)/C(=N\OCC(=O)O)c3csc(N)n3)[C@H]2SC1`: the inhibition is 23.4% (active).
Then `CCC(c1ccc(NC(=O)OC(C)(C)C)cc1)c1cc(OC)cc(OC)c1` (stereo not drawn), with 1.5%; and `Cc1ccc(C(=O)C2CCN(CC(=O)NCCC(C)C)CC2)cc1`, with -6.25%; and `Cc1cc(NS(=O)(=O)c2ccc(NC(=O)CSc3nnc(-c4ccc(C(C)(C)C)cc4)n3Cc3ccco3)cc2)nc(C)n1`, with -1.67%.
To `Cc1ccc(-n2ncc3c2CC(C)(C)CC3NC(=O)CCc2cnn(C)c2)cc1` (stereo not drawn) belongs 13.8% (active); to `CCCOc1ccc(Oc2c(Cl)cnn(Cc3cccc4ccccc34)c2=O)cc1`, -1.93%; to `O=C(CSc1ccccc1)Nc1cccc(S(=O)(=O)N2CCCCC2)c1`, 5.78%.
As for `CCCCn1c(SCC(=O)N2CCCC2=O)nc2cc(S(N)(=O)=O)ccc21`, the inhibition is 9.56% (active).
Turning to `Nn1c(SCC(=O)Nc2ccc(S(N)(=O)=O)cc2)nnc1-c1n[nH]c2c1CCC2`, the inhibition is 3.04%.
To `FC(F)(F)c1cccc(Cn2ccc3ccc(-c4ccc5ccn(Cc6ccccc6)c5c4)cc32)c1` belongs -66.4%.
To `C=CCN1[C@@H](Cc2ccccc2)COc2cccc(N3CCSCC3)c2S1(=O)=O` belongs 1.11%; to `CN(C(=O)c1cccc(NC(=O)Cc2ccc(NC(=O)C3CCN(C(=O)C4CCCCC4)CC3)cc2)c1)C1CCC1`, 1.78%.
Consider `Cc1cccc(N2C(=O)N3[C@H](c4ccc(F)cc4)[C@@H]4C(=O)N(C5CCCCC5)C(=O)[C@@H]4[C@]3(Cc3ccccc3)C2=O)c1`, for which the inhibition was 2.62%.
For the molecule `CC(C)C(C#CC1CC1)N(Cc1ccc2c(c1)OCO2)C(N)=NC(=O)/C=C/c1cccc(C(F)(F)F)c1` (stereo not drawn), the inhibition is 0.02%.
Then `COc1ccc(-n2c(SCC(=O)Nc3ccccc3-c3ccccc3)nnc2-c2cccnc2)cc1`, with -0.54%.
To `COc1ccc(NC(=O)c2ccc(OC)cc2)cc1` belongs 11% (active); to `COC(=O)[C@]12C[C@H](CC(=O)NCc3ccccc3)C(=O)N(Cc3ccccc3)C1=C[C@H](COCc1ccccc1)O[C@@H]2C`, 8.06%.
Regarding `COc1ccc(CCNC(=O)COC(=O)Cc2cccc(F)c2)cc1`, the inhibition was -3.08%.
Then `CC(=O)N1CCN(CC(c2ccccc2)c2ccccc2)CC1`, with -0.45%.
For the molecule `Cc1cc(=O)[nH]c(SCC(=O)Nc2ccc(Cl)cc2C)n1`, the inhibition is 3.72%.
To `CCCC(C)c1nnc(NC(=O)C2CC(=O)N(c3ccc(OCC)cc3)C2)s1` (stereo not drawn) belongs 4.32%; to `COc1ccccc1C(=O)N1C(CC(=O)Nc2ccccc2C)C(=O)NC2CCCCC21` (stereo not drawn), 9.7% (active).
To `CC12c3ccccc3C(c3ccccc31)C1C(=O)N(Cc3cccnc3)C(=O)C12` (stereo not drawn) belongs 1.04%.
Regarding `O=C(CNC(=O)c1ccc(Br)o1)NCC1CCCO1` (stereo not drawn), the inhibition was -1.19%.
Then `CN(C)S(=O)(=O)c1cccc(NC(=O)COc2ccc3ccccc3c2)c1`, with 2.81%; and `O=C(C(c1ccccc1)c1ccccc1)N1CCN(CC(O)COc2ccccc2)CC1` (stereo not drawn), with 9.59% (active).
On to `CC1(C)Cc2cccc(OCC(=O)Nc3nccs3)c2O1`, for which the inhibition is 0.31%.
Then `COCCCNC(=O)C1CC(=O)N(CCc2ccccc2)C1` (stereo not drawn), with 7.12%.
Then `Cc1cc(NC(=O)CN2C(=O)NC(CC(C)C)C2=O)no1` (stereo not drawn), with 10.2% (active); and `CC(=O)N1CCc2cc(S(=O)(=O)NCCC(=O)N3CCCC3)ccc21`, with 1.19%; and `CCOC(=O)[C@]12CCCC3=C1N(CCC3)C(=O)[C@@H](CC(=O)NCC13CC4CC(CC(C4)C1)C3)C2`, with 0.85%.
Then `COc1ccccc1CCNC(=O)CN1C(=O)NC2(CCCC2)C1=O`, with 10.4% (active); and `CCCc1nc2oc3c(OCC)ncnc3c2c2c1COC(C)(C)C2`, with 2.49%.
In the case of `COc1cccc(CNC(=O)C2CCCN(c3nc4ccccc4o3)C2)c1OC` (stereo not drawn), the inhibition is 0.94%.
Then `COC(=O)C1=CN(c2ccc(F)c(F)c2)C=C(C(=O)OC)C1c1ccc([N+](=O)[O-])cc1`, with 1.3%; and `O=C(NCc1ccccc1)[C@@H]1CCCN1C(=O)[C@H]1CCCN1C(=O)c1cccc(Cl)c1`, with 0.25%; and `Cc1cc(C)n2ncc(C(=O)Nc3ccc4c(c3)OCCO4)c2n1`, with -0.99%.
To `COc1ccc(Cn2ccc3ccc(-c4ccc5ccn(Cc6ccccc6C)c5c4)cc32)cc1` belongs -65%; to `O=C(c1cccc(C(F)(F)F)c1)N1CC[C@H]2[C@H](CCCN2Cc2cc(F)cc(F)c2)C1`, -2.47%; to `COc1ccc(-c2ccc(CN3C(CC(C)C)C(=O)N(Cc4cn(CC5CCCCC5)nn4)CCS3(=O)=O)cc2)cc1` (stereo not drawn), 13.6% (active).
To `CCc1ccccc1NC(=O)CSc1nnc(-c2cccs2)o1` belongs -2.39%; to `CCCCCCN1CCS(=O)(=O)N(Cc2ccc(C(F)(F)F)cc2)C(C(=O)OC)C1` (stereo not drawn), -2.36%.
